According to PubChem BioAssay (NCATS):
Records with an inconclusive call do not appear. Activity calls are given as the source filed them. The call rests on the fitted dose curve; in most records, active means well fitted curve in the direction sought with a large enough effect; inconclusive means small, poorly fitted or top-dose-only effect, or another doubt; inactive means no such curve, though single readings can be large; an effect the other way counts as inactive or inconclusive.

Columns and labels:
[1] = COV-362 Cancer Cell Toxicity qHTS against the NCATS CANVASS Library (AID 1347352); details: COV-362 viability, CellTiter-Glo luminescence, 72 h; further: potency means the concentration at half of the fitted maximal effect
Procedure, shortened: (§1)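 Cells at 1000/well were given compound 4 h after plating in an 11-point series. Viability was read by CellTiter-Glo luminescence after 72 h at 37 degrees C.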

[2] = A2780 Cisplatin Sensitive Ovarian Cancer Cell Toxicity qHTS against the NCATS CANVASS Library (AID 1347353); details: A2780 ovarian cancer viability, ATPLite luminescence, 72 h; further: potency means the concentration at half of the fitted maximal effect; nearly all actives have a fitted effect of over 60% in size
Procedure, shortened: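 A2780 cells, 750/well, settled 4 h at 37 °C, then treated with an 11-point compound series for 72 h. Viability was read as ATPLite luminescence after 10 min at room temperature, with bortezomib as control.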

[3] = HEK-293 Cancer Cell Toxicity qHTS against the NCATS CANVASS Library (AID 1347355); details: HEK-293 viability, CellTiter-Glo luminescence, 72 h; further: potency means the concentration at half of the fitted maximal effect; nearly all actives have a fitted effect of over 65% in size
Procedure, shortened: as §1

[4] = HPAF-II 24hr Apoptosis Induction qHTS against the NCATS CANVASS Library (AID 1347356); details: HPAF-II caspase-3/7 Caspase-Glo luminescence; series mostly up to 46.1 µM
Procedure, shortened: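 HPAF-II cells (500/well) exposed to compounds in 11-point series for 24 h at 37 degrees C; caspase-3/7 activity read by Caspase-Glo luminescence after 15 min at room temperature. Doxorubicin titration as control.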

[5] = HEK293 18hr Apoptosis Induction qHTS against the NCATS CANVASS Library (AID 1347357); details: HEK293 caspase-3/7 Caspase-Glo luminescence; series mostly up to 46.1 µM
Procedure, shortened: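 HEK293 cells (500 per well, DMEM with 10% FBS) were treated with natural products, incubated 18 hours at 37 degrees C, then caspase-3/7 activity was read by Caspase-Glo luminescence after 15 min at room temperature.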

[6] = HPAF-II 12hr Apoptosis Induction qHTS against the NCATS CANVASS Library (AID 1347358); details: HPAF-II caspase-3/7 Caspase-Glo luminescence; series mostly up to 46.1 µM
Procedure, shortened: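 HPAF-II cells, 500/well in DMEM + 10% FBS, exposed 12 hours at 37 degrees C to compound (11-point). Caspase-Glo 3/7 added for 15 min at room temperature; luminescence reflects caspase-3/7 activity.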

[7] = HEK293 24hr Apoptosis Induction qHTS against the NCATS CANVASS Library (AID 1347359); details: HEK293 caspase-3/7 activation, Caspase-Glo luminescence; series mostly up to 46.1 µM
Procedure, shortened: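 Caspase-3/7 activation measured as luminescence from the DEVD-based Caspase-Glo reagent, 15 min at room temperature, following 24-hour compound treatment of HEK293 cells.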

[8] = HPAF-II 18hr Apoptosis Induction qHTS against the NCATS CANVASS Library (AID 1347360); details: HPAF-II caspase-3/7 luminescence; series mostly up to 46.1 µM
Procedure, shortened: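 HPAF-II cells (500/well, DMEM + 10% FBS) were exposed to compounds for 18 hours at 37 degrees C. Caspase-3/7 activity was then read by Caspase-Glo 3/7 luminescence after 15 min at room temperature.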

[9] = HEK293 12hr Apoptosis Induction qHTS against the NCATS CANVASS Library (AID 1347361); details: HEK293 caspase-3/7 Caspase-Glo luminescence; series mostly up to 46.1 µM
Procedure, shortened: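 Read-out: Caspase-Glo 3/7 luminescence (DEVD substrate), 15 min RT. Preceded by 12 h compound exposure of HEK293, 500 cells/well, 11-pt qHTS titration; doxorubicin titration as control.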

[10] = tested on: NAD(P)H diaphorase (Clostridium kluyveri); assay: Diaphorse counterscreen qHTS: Assay Interference Panel against the NCATS CANVASS Library (AID 1347362); details: Diaphorase enzyme, resazurin to resorufin fluorescence; series mostly up to 57.5 µM
Procedure, shortened: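 Counterscreen for coupling-enzyme interference: resorufin fluorescence from resazurin/NADH turnover, read after 5 min at room temperature. Compounds were tested over an 11-point series after 15 min dark preincubation with diaphorase in PBS-Tween.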

[11] = biological target: Luciferin 4-monooxygenase (Photinus pyralis) (UniProt P08659); assay: Firefly luciferase counterscreen qHTS: Assay Interference Panel against the NCATS CANVASS Library (AID 1347363); details: purified firefly luciferase, luminescence inhibition, 5 min; series mostly up to 57.5 µM
Procedure, shortened: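 Luminescence inhibition readout: compounds (11-point qHTS) sat 15 min at room temperature with substrate mix (0.013 mM luciferin and ATP), then firefly luciferase was added and signal read 5 min later.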

[12] = KB-8-5-11 Cancer Cell Toxicity qHTS against the NCATS CANVASS Library (AID 1347364); details: KB-8-5-11 MDR cells viability, CellTiter-Glo, 72 h; further: potency means the concentration at half of the fitted maximal effect; nearly all actives have a fitted effect of over 75% in size
Procedure, shortened: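 KB-8-5-11 cells, 500/well in DMEM + 10% FBS, given compounds in an 11-point series. Incubated 72 h at 37 °C. Viability by CellTiter-Glo luminescence. Confirmation also run with 1 uM tariquidar.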

[13] = SDT Cancer Cell Toxicity qHTS against the NCATS CANVASS Library (AID 1347365); details: SDT dog glioma viability, ATP luminescence, 72 h; further: potency means the concentration at half of the fitted maximal effect; nearly all actives have a fitted effect of over 60% in size
Procedure, shortened: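 SDT dog glioma cells (500/well) exposed to an 11-point compound series for 72 hr at 37C, 5% CO2. Cytotoxicity read as ATP content by CellTiterGlo luminescence; bortezomib titration as control.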

[14] = qHTS for ATAD5 Agonist screened against the NCATS CANVASS Library (AID 1347367); details: HEK293T ATAD5-luciferase reporter, luminescence, 16 h; series mostly up to 46.1 µM;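 further: luciferase reporter driven by ATAD5 which rises upon DNA damage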
Procedure, shortened: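 HEK293T cells stably carrying an ATAD5-controlled luciferase reporter (2000 cells/well) attached for 5 hr, then received compounds in an 11-point series for 16hr at 37C. Luminescence was read after a 30 min room-temperature reagent step.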

[15] = G06 Cancer Cell Toxicity qHTS against the NCATS CANVASS Library (AID 1347368); details: G06 dog glioma cells, viability ATP luminescence, 72 h; further: potency means the concentration at half of the fitted maximal effect; nearly all actives have a fitted effect of over 60% in size
Procedure, shortened: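 G06 dog glioma cells, 500 per well, exposed 72 hr at 37C, 5% CO2 to compounds in an 11-point series. Cytotoxicity read as ATP content by CellTiterGlo luminescence.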

[16] = MCF7 Cancer Cell Toxicity qHTS against the NCATS CANVASS Library (AID 1347369); details: MCF7 viability, ATP luminescence (CellTiter-Glo), 72 h; further: potency means the concentration at half of the fitted maximal effect
Procedure, shortened: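 MCF7, 500 cells/well; cpds 11-pt qHTS; 72 hr, 37C/5% CO2; CellTiterGlo ATP luminescence.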

[17] = J3T Cancer Cell Toxicity qHTS against the NCATS CANVASS Library (AID 1347371); details: J3T dog glioma viability, ATP luminescence, 72 h; further: potency means the concentration at half of the fitted maximal effect
Procedure, shortened: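 J3T dog glioma cells, 500 per well, treated 72 h at 37C with compounds (11-point qHTS); viability from ATP content by CellTiterGlo luminescence; bortezomib titration as control.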

[18] = biological target: Nuclear receptor subfamily 1 group I member 3 (Homo sapiens) (UniProt Q14994); assay: qHTS for Constitutive Androstane Receptor (CAR) Antagonist screened against the NCATS CANVASS Library (AID 1347372); details: HepG2-hCAR-CYP2B6 luciferase, CITCO-stimulated antagonist mode; series mostly up to 46.1 µM;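 further: cells stimulated with 50 nM CITCO agonist so inhibition reflects antagonism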
Procedure, shortened: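 HepG2-CYP2B6-hCAR double-stable cells plated, 4hr attach; cpd pin-transferred; CITCO 50 nM final; 24hr 37C/5% CO2; CellTiter-Fluor 1hr (fluorescence), then ONE-Glo luminescence.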

[19] = biological target: Nuclear receptor subfamily 1 group I member 3 (Homo sapiens) (UniProt Q14994); assay: qHTS for Constitutive Androstane Receptor (CAR) Agonist screened against the NCATS CANVASS Library (AID 1347373); details: HepG2-hCAR-CYP2B6 luciferase reporter, ONE-Glo luminescence; series mostly up to 46.1 µM;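 further: every well also contained 1.5 µM PK11195 alongside the test compound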
Procedure, shortened: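 HepG2 cells stably carrying hCAR and a CYP2B6-2.2kb luciferase reporter, treated 24hr at 37C with compounds plus 1.5uM PK11195; activation by ONE-Glo luminescence, viability by CellTiter-Fluor.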

[20] = 10-beta competent E. coli microbial cell viability qHTS against the NCATS CANVASS Library (AID 1347376); details: E. coli 10-beta viability, BacTiter-Glo ATP luminescence, overnight; series mostly up to 46.1 µM
Procedure, shortened: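 10-beta competent E. coli (0.2 OD) were exposed overnight at 37C to compounds in an 11-point series. Viability was read as ATP-dependent BacTiter-Glo luminescence after 20 min at room temperature.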

Measured: Potency

Nuclear receptor subfamily 1 group I member 3 (Homo sapiens), sequence (Q14994 whole entry, looked up): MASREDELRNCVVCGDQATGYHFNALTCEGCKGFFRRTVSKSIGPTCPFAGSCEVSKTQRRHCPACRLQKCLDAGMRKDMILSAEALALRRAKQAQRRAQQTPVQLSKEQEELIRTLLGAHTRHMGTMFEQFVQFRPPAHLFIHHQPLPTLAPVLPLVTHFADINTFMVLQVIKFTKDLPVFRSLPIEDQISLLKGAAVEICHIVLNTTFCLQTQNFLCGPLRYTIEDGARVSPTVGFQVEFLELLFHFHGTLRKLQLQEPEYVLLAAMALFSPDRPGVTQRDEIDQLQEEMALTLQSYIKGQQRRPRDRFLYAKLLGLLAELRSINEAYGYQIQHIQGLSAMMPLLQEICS
Luciferin 4-monooxygenase (Photinus pyralis), sequence (P08659 whole entry, looked up): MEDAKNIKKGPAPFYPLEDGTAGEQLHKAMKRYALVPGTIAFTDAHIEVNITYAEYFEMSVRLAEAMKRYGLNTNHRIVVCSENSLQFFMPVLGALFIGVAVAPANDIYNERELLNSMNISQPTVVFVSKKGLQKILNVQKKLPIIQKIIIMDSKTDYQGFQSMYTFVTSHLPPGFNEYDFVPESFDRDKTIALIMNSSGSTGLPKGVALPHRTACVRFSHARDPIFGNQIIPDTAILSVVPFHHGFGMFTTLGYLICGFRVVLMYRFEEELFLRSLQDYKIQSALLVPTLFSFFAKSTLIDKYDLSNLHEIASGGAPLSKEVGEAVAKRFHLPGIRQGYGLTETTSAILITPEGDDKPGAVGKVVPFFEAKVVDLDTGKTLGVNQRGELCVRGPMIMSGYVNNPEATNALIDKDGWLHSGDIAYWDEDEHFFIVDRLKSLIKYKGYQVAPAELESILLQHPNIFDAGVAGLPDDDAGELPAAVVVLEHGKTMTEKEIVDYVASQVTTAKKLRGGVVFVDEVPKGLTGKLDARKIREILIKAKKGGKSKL

C=C1C(=O)O[C@H]2[C@H]1CC/C(C)=C/CC[C@@]1(C)O[C@@H]21
active: [1] 18.8 µM | [2] 2.96 µM | [3] 7.43 µM | [12] 16.6 µM | [13] 8.33 µM | [15] 9.35 µM | [16] 7.39 µM | [17] 16.6 µM
inactive: all other assays above
